# PubChem BioAssay
# Unmarked numbers belong to inactive results. The source made the active and inactive calls.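 The calls were made as follows, unless noted: active = mean inhibition over 43.08%, the solvent-only control mean plus 3 SD; inactive = the rest.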
# What was measured:
# [1] = target: Nuclear receptor coactivator 3 (Homo sapiens) (UniProt Q9Y6Q9); assay: SRC3 coactivator transcriptional activity inhibitors, confirmation, cell-based, luminescence, quadruplicate (AID 588792); conditions: HEK293 GAL4-SRC3 luciferase reporter, at 3.6 µM, active compounds read high;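 also: 0% = DMSO treated cells and 100% = gossypol at 36 µM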
# Chain of Nuclear receptor coactivator 3 (Homo sapiens) (Q9Y6Q9 whole entry, looked up, the tested form may be a part): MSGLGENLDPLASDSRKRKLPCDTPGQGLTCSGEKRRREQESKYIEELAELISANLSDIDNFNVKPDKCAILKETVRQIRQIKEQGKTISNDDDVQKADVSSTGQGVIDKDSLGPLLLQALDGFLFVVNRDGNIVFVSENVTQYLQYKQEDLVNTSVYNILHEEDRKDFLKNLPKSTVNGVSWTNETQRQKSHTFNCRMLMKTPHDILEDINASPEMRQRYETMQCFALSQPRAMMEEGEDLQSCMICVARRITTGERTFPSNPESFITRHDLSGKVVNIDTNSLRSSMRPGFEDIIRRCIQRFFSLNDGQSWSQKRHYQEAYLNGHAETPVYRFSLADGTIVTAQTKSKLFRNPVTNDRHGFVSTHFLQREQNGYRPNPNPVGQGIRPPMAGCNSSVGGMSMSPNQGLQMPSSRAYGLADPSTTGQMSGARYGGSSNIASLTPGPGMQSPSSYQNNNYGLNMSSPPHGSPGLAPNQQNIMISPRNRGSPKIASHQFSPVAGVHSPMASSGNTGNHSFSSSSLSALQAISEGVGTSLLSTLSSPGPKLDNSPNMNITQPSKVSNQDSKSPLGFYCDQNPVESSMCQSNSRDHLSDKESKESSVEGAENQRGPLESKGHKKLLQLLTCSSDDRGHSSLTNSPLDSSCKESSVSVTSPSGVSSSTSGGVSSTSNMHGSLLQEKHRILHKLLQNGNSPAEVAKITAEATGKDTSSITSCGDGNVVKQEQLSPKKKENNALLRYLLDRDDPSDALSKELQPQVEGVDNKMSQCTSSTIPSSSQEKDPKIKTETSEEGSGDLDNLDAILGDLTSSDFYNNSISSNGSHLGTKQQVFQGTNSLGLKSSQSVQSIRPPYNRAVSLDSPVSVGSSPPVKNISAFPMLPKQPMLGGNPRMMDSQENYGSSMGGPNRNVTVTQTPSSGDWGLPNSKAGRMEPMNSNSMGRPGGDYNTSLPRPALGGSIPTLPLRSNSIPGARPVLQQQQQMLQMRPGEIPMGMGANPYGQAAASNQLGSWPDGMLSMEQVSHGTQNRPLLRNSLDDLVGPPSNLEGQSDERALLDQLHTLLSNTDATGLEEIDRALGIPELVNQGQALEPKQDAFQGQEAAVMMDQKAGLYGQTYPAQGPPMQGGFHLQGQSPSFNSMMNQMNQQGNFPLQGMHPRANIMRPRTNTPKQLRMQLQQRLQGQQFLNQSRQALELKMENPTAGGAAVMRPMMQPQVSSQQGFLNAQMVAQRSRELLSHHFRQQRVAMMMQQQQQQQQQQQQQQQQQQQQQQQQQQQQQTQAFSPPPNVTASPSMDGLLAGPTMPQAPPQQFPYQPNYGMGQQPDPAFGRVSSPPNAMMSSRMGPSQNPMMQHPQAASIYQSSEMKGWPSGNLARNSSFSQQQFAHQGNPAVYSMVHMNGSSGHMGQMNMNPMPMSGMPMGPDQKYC
# [2] = tested on: transactivating tegument protein VP16 (Human herpesvirus 1), Gal4-VP16 luciferase reporter; assay: VP16 transactivation inhibitors, counter-screen for SRC3 inhibitor project, cell-based, luminescence, high throughput (AID 588794; in the data active = inhibition above about 30%); conditions: mammalian cells, VP16-driven luciferase reporter luminescence; at 3.6 µM; active compounds read high
Compound,inhibition [1],inhibition [2]
O=C(O)c1cc(NS(=O)(=O)c2ccc(N3CCOCC3)c([N+](=O)[O-])c2)cc(C(=O)O)c1,1.8%,-5.01%
Cc1cccc(C)c1NC(=O)c1ccc(-c2ccc(Cl)cc2Cl)o1,28.4%,23%
CC(=O)N1CCCc2cc(S(=O)(=O)N3CCCC(C(=O)NCc4ccc(Cl)cc4)C3)ccc21 (centres undefined),4.47%,9.17%
O=C(CN1C(=O)c2ccccc2S1(=O)=O)c1ccc(F)cc1,-13.1%,17.6%
Cc1ccc(S(=O)(=O)NC(=O)c2cc(C)n(-c3ccccc3)c2C)cc1,-1.88%,-1.79%
CN(C)CCCOc1ccc2c(c1)Sc1ccccc1CC2=O,-10.4%,-4.19%
C=CCSc1nsc(NC(=O)Nc2ccc(F)cc2)n1,-4.43%,-4.12%
Cc1cccc(Nc2nc(N)c([N+](=O)[O-])c(N3CC(C)CC(C)C3)n2)c1 (centres undefined),3.08%,15.7%
CCC(C)(C(=O)NC1CCCC1)N(C(=O)CNC(C)=O)c1ccc(C)cc1 (centres undefined),0.65%,-7.27%
COc1cccc(/C=C/C(=O)OCC(=O)N2CCCC2)c1OC,-12.6%,-16%
COc1ccc(Nc2nc(-c3ccccc3)nc3ccccc23)cc1S(=O)(=O)N1CCOCC1,7.91%,1.3%
O=C(COc1ccccc1[N+](=O)[O-])Nc1ccc(N2CCN(C(=O)c3cccs3)CC2)cc1,-7.09%,7.15%
CC1=C(NCCc2ccccc2)CCC1=O,0.47%,-7.31%
CN1C(=O)C2(C(C#N)=C(N)N(c3cc(Cl)cc(Cl)c3)C3=C2C(=O)CC(C)(C)C3)c2ccccc21 (centres undefined),46.5% (active),25.6%
CCCC(=O)NC(c1ccc(OC)cc1)c1ccc2cccnc2c1O (centres undefined),57.7% (active),63.7% (active)
COC(=O)COc1cccc(NC(=O)c2cccs2)c1,-1.66%,-12.7%
COc1ccc(C)cc1NS(=O)(=O)c1ccc(NC(=O)CN(c2cc([N+](=O)[O-])ccc2C)S(C)(=O)=O)cc1,58.6% (active),-20%
c1ccc(NNC2=NCCCCC2)cc1,1.28%,-9.77%
O=C(c1ccc(Cl)cc1)C(Cn1cncn1)C(Sc1ccccc1)c1ccccc1 (centres undefined),14.8%,20.1%
O=C(NNc1ccc(O)cc1)c1ccc(Br)cc1,31.5%,63.4% (active)
O=C(Nc1ccc([N+](=O)[O-])cc1)Nc1nc(-c2ccc(Cl)s2)cs1,60.4% (active),71.6% (active)

Compound,inhibition [1],inhibition [2]
Cc1nc2cc(F)ccc2n1C1CCN(S(=O)(=O)c2ccccc2)CC1,14.1%,15.3%
CCOC(=O)/C(C#N)=C/c1cc(C)n(-c2ccccc2)c1C,18.5%,18.2%
CC(C)C[C@H](NC(=O)c1[nH]cnc1C(=O)N[C@@H](Cc1ccccc1)C(=O)OC(C)(C)C)C(=O)OC(C)(C)C,13.6%,2.92%
O=C(NCc1cccs1)C1CCCN(C(=O)Nc2ccccc2)C1 (centres undefined),17.7%,31.9% (active)
Cc1ccc(Cl)cc1N(Cc1ccc(C(=O)NCc2cccnc2)cc1)S(=O)(=O)c1ccccc1,9.61%,-10.9%
Cc1[nH]c2ccccc2c1C(=O)CN1C(=O)NC2(CC(C)CC(C)(C)C2)C1=O (centres undefined),11.9%,-5.15%
O=C(CCN1CCOCC1)N/N=C/c1cc(Br)cc(Br)c1O,13.6%,7.46%
Clc1ccc(C[n+]2cc(-c3ccccc3)n3c2CCCCC3)c(Cl)c1,22.4%,46.7% (active)
CCCCCCC(=O)NNC(=O)CC(=O)Nc1ccccc1C(=O)O,4.52%,-10.2%
CC(C)OC(=O)c1sc2nc(-c3ccccc3)ccc2c1N,23.7%,-2.61%
CC(=O)Nc1ccc(OCC(O)Cn2c3ccccc3c3ccccc32)c(C)c1 (centres undefined),-0.56%,-0.54%
CC(C)(Sc1cc(C(C)(C)C)c(O)c(C(C)(C)C)c1)Sc1cc(C(C)(C)C)c(O)c(C(C)(C)C)c1,15.9%,-0.87%
CCc1ccc(OCC(=O)NC(NC(=S)Nc2ccc(Cl)cc2)C(Cl)(Cl)Cl)cc1 (centres undefined),-0.7%,0.6%
O=C(NCc1ccc(Cl)cc1)c1cccc(NC(=O)c2ccccc2)c1,-5.52%,26.9%
COc1ccc(C(=O)C2CCCN(Cc3cccn3-c3ccccn3)C2)c(C)c1 (centres undefined),26.1%,9.76%
CC(=O)Nc1ccc(C(=O)N/N=C/c2cc(Br)cc(Br)c2O)cc1,6.09%,11.2%
O=C(NC1CCCC1)C(c1ccncc1)N(Cc1ccccc1)C(=O)Cc1cccs1 (centres undefined),2.62%,-0.83%
CCOC(=O)Cc1[nH]nc2c1C(c1cccc(OC)c1OC)C(C#N)=C(N)O2 (centres undefined),-9.29%,0.25%
COc1ccc(OC)c(N/C=C/C(=O)c2ccccc2)c1,44.8% (active),17.5%
C#CCOCCOCCOCCNc1nc(N2CCN(C(=O)Cn3cc(CCCN=C(N)N)nn3)CC2)nc(N2CCN(C(=O)[C@H](C)n3cc(CCCN=C(N)N)nn3)CC2)n1,3.42%,0.02%
O=C(Nc1ccc(N2CCN(c3ncccc3C(F)(F)F)CC2)nc1)c1cccs1,-7.92%,7.03%

Compound,inhibition [1],inhibition [2]
C=CCc1cccc(/C=N/NC(=O)C[n+]2ccccc2)c1O,24.3%,12.3%
CCn1c(Cc2ccccc2)nnc1SCC(=O)Nc1ccc(N2CCOCC2)c(Cl)c1,-0.44%,-2.29%
C=CCn1c(SCC(=O)NC2CCCC2)nnc1-c1ccccn1,-14.7%,-2.97%
COc1ccc(OC)c(Nc2nc(N)nc(CCl)n2)c1,15.4%,4.74%
O=C(NC1CCCC1)c1cc(COc2ccc3ncccc3c2)on1,19.7%,43.3% (active)
C#CC(=O)N(c1cc(OC)ccc1OC)C(C(=O)NC1CCCC1)c1cccs1 (centres undefined),49.7% (active),7.33%
COc1cc2c(C#N)c(N3CCOCC3)nc(N)c2c(N)n1,-5.11%,0.07%
COc1ccc(C(=O)Nc2ccc(N3CCN(C(=O)c4ccccc4C)CC3)cc2)cc1,28.4%,25.1%
O=C(CNc1cccc([N+](=O)[O-])c1)N/N=C/c1ccc([N+](=O)[O-])o1,32.3%,14.3%
C/C(=N\NC(=S)Nc1cc(S(=O)(=O)N2CCOCC2)ccc1Cl)c1ccccc1F,31.8%,28.8%
CC(C(=O)c1ccc(-c2ccccc2)cc1)[n+]1ccccc1 (centres undefined),5.63%,19.5%
CCOC(=O)c1c(NC(=O)COc2cccc3c2CCN(C)C3=O)sc2c1CCC2,-1.43%,10.2%
COc1ccc(NC(=O)N(C)C[C@H]2Oc3c(NC(=O)Nc4ccc(C(F)(F)F)cc4)cccc3C(=O)N([C@H](C)CO)C[C@@H]2C)cc1,10.2%,-6.34%
O=C(NC(=S)NNC(=O)c1ccccc1O)c1ccc(F)cc1,19%,9.84%
COc1ccc(-n2c(-c3ccc(Br)cc3)c[n+]3c2CCCCC3)cc1,-0.37%,16.2%
CC(C(=O)N1c2ccccc2Sc2ccccc21)n1nnc(-c2cccs2)n1 (centres undefined),2.33%,6.84%
COC(=O)Cc1[nH]n(-c2nc3ccccc3s2)c(=O)c1C(C)=Nc1ccc(C)cc1,90.5% (active),87.1% (active)
CCN1C/C(=C\c2cccc([N+](=O)[O-])c2)C(=O)/C(=C/c2cccc([N+](=O)[O-])c2)C1,-110%,80.6% (active)
COc1cccc(C(=O)CC(=O)C(=O)Nc2cccc([N+](=O)[O-])c2C)c1,-3.08%,-1.84%
FC(F)(F)c1cccc(Nc2cc(-c3ccccc3)nc3ncnn23)c1,-2.25%,-0.93%
